Experimental data taken from PubChem BioAssay AID588456 (National Center for Advancing Translational Sciences (NCATS), 2011).
Screen size: about 390,000 compounds; about 55 (0.01%) were called active. Calls come from the whole dose curve; as a rule, active = well fitted inhibition curve with a large enough effect; inconclusive = small, poorly fitted or top-dose-only effect; inactive = no such curve, though single readings can be large or run the other way. The list is a sample of the results.

molecular target: Thioredoxin reductase 1, cytoplasmic (Rattus norvegicus) (UniProt O89049); test: qHTS Assay for Substrates of Mammalian Selenoprotein Thioredoxin Reductase 1 (TrxR1): qHTS; details: purified TrxR1 substrate turnover, NADPH consumption readout; series mostly up to 114 µM; activity change, negative = substrate turnover: at the top concentration; note: nearly all actives have a fitted effect of over 50% in size
Sequence (O89049 whole entry, looked up): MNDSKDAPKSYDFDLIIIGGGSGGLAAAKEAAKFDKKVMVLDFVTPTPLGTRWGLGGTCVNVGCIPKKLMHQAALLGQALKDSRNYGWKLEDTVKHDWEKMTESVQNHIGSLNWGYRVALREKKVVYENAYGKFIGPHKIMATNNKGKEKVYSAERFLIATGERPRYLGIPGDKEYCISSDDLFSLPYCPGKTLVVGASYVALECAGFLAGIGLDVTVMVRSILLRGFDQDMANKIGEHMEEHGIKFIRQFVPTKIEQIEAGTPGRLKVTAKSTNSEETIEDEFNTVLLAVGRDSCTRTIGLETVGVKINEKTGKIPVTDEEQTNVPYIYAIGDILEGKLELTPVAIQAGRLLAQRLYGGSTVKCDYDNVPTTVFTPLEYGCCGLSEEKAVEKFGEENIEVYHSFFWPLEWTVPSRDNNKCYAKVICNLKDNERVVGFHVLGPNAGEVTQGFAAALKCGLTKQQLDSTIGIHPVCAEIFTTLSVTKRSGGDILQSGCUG
From the text: The selenoprotein thioredoxin reductase (TrxR; EC 1.8.1.9) is a FAD containing homodimeric pyridine nucleotide-disulfide oxidoreductase with many cellular roles. Together with NADPH and its prime substrate thioredoxin (Trx), the enzyme forms the core of the Trx system. The mammalian Trx system exerts a wide spectrum of functions including redox regulation, antioxidant defense, regulation of transcription factors as well as support of cell growth and replication. Many of these functions involve the reduction of Trx, which may subsequently reduce a number of different substrates including ribonucleotide reductase, peroxiredoxins or NFkB. Mammalian TrxR itself also has a broad substrate specificity, reducing both protein and non-protein substrates, including low molecular weight compounds such as dehydroascorbate, lipoic acid, ubiquinone, and juglone. In addition, several drugs in clinical use for anticancer treatment are indeed known to target TrxR1.
This BioAssay is a validation of an NADPH fluorescence-based, dual-purpose qHTS rTrxR1 assay designed to find potential inhibitors and substrates of rTrxR1. For this particular BioAssay, actives are potential substrate. See related BioAssay for inhibition data deposition.
NIH Molecular Libraries Probe Production Network [MLPCN]
NIH Chemical Genomics Center [NCGC]
Assay Provider: Elias Arner, Karolinska Institute
Assay protocol: 2 uL of reagents (buffer in column 4 as negative control and 90 nM rTrxR1 in columns 1-3 and 5-48) were dispensed into Greiner black solid-bottom 1,536-well assay plates, followed by 1 uL of NADPH (400 uM final concentration) to each well. The plates were centrifuged at 1000 rpm for 15 seconds and subsequently incubated for 5 min at room temperature (~22 deg C) to allow for rTrxR1 reduction. Compounds (23 nL) were then transferred via Kalypsys pin tool equipped with 1536-pin array (10 nL slotted pins, V&P Scientific, San Diego, CA). In addition, a duplicate 2-fold serial dilution of the control compounds auranofin, a known gold-based TrxR1 inhibitor, and juglone (5-hydroxy-1,4-naphthoquinone), a natural TrxR1 substrate, were pin-transferred to columns 2 and 3, respectively. After incubation for 15 min at room temperature (~22 deg C), 1 uL of selenite (400 uM final concentration) were dispensed to each well. The plate was immediately transferred to a ViewLux high-throughput CCD imager (PerkinElmer), wherein kinetic measurements of NADPH fluorescence (Ex 340 nm, Em 450 nm) were acquired (8 minute kinetic read, see Table 1). Read 1 was utilized to assess the capacity of a compound to serve as an rTrxR1 substrate, i.e. a decrease in NADPH fluorescence compared to the no-compound background is an indication of a substrate behavior for that particular compound. For inhibitory activity of a compound, delta values, computed as the difference in fluorescence intensity between the first and last reads of an 8-minute time kinetic window, were used. All reagents were diluted in an assay buffer consisting of 50 mM Tris-HCl, pH 7.5, 2 mM EDTA, and 0.01% Tween-20.
Throughout the screen, reagent bottle and all liquid lines were made light-tight to minimize reagent degradation. All screening operations were performed on a fully integrated robotic system (Kalypsys, San Diego, CA) containing one RX-130 and two RX-90 anthropomorphic robotic arms (Staubli, Duncan, SC). Library plates were screened starting from the lowest and proceeding to the highest concentration, and a 'double-pinning' step of the highest concentration was required to access higher concentrations of compounds. Vehicle-only plates, with DMSO being pin-transferred to the columns 5-48, were inserted uniformly at the beginning and the end of each library in order to monitor and record any shifts in the background, which can be affected by reagent dispensers or loss in enzyme activity over time. […]
% is set by controls: 0 for no effect and ±100 for the full control effect.

Activity change, negative = substrate turnover, inactive:
CC(C)(C)C1CCC(NC(=O)c2cnn3c2NC(=C2CC2)C=C3C(F)F)CC1 (centres undefined) 3.26%
O=[N+]([O-])c1ccc(S(=O)(=O)N2CCN(c3nc(-c4ccccc4)nc4ccccc34)CC2)cc1 -1.75%
Cc1cccc(-n2ccnc2SCC(=O)Nc2cc(C(F)(F)F)ccc2Cl)c1 -2.94% [at 57.1 µM]
CN1CCN(/[N+]([O-])=N/Oc2ccc([N+](=O)[O-])cc2[N+](=O)[O-])CC1 -6.58%
COc1cc2nc(N3CCCN(C)CC3)nc(NC(C)C)c2cc1OC 31.6%
CN(N=O)c1ccc(C=C2c3ccccc3-c3ccccc32)cc1 -1.85%
COc1ccc(-c2nc(=N)sn2-c2ccccc2)cc1 -8.32%
CN(C)c1ccc(/C=C/c2c3ccccc3nc3ccccc23)cc1 6.6%
CN(C)c1cc2c(Nc3ccc4c(cnn4Cc4ccccc4)c3)ncnc2cn1 -3.11% [at 57.1 µM]
CC(C)(C)n1ncc2c(=O)n(Cc3ccc(C(=O)c4ccccc4)cc3)cnc21 -4.32%
CC(C)(C)OC(=O)N(Cc1ccco1)S(=O)(=O)c1ccccc1Br -4.16%
CC(=O)c1ccc[n+](C(C)CCC(C)[n+]2cccc(C(C)=O)c2)c1 (centres undefined) 4.01% [at 0.0914 µM]
CCOc1ccc(CCNC(=O)c2csc3c2CCCCC3)cc1 -1.88%
CN(C(=N)N)c1ccc(/C=C2\C=Cc3ccccc32)cc1 -3.13%
Cc1cccc(-n2ncc(C(=O)N3CCc4ccccc4C3)c2C2CCN(C(=O)OC(C)(C)C)CC2)c1 -7.64%
Cc1cccc(NC(=O)CSc2nc3c(oc4ccccc43)c(=O)n2-c2ccc(F)cc2)c1 -1.84%
COc1cc(CNCCSc2nnnn2C)ccc1OCc1c(F)cccc1Cl 7.47% [at 11.4 µM]
CC1(C)Cc2ccccc2-c2c[nH]c(=O)n21 -0.238%
O=C(c1ccc2c(=O)n(Cc3ccco3)c(=S)[nH]c2c1)N1CCCC1 4.46%
N#Cc1ccc[n+](CC(=O)c2ccc(F)cc2)c1 1.15%
Nc1ncnc2nnsc12 7.52% [at 0.0914 µM]
Oc1ccc(Br)cc1C1C=C(c2ccc3c(c2)OCO3)NC(c2ccc(Cl)cc2)N1 (centres undefined) 6.51% [at 0.0914 µM]
COc1cc(CN(CC2CCCO2)C(=O)c2ccccc2F)cc(OC)c1OC (centres undefined) -0.795%
ClC/C=C/C[n+]1ccccc1Cl -8.25%
CCOC(=O)c1c(C)oc2ccc(N(C(=O)c3ccncc3)S(=O)(=O)c3ccc(CC)cc3)cc12 -5.68%
CCCCC(CCCC)c1ccc(C=Nc2ccc(/C=C/c3ccnc4ccccc34)cc2)cc1 -9.78%
COc1cc(OC)c(/C=C/c2ccnc3ccccc23)c(OC)c1 -0.93%
CCOC(=O)c1cccc(NC(=O)c2cc(S(=O)(=O)N3CCCC(C)C3)cn2C)c1 (centres undefined) 2.95% [at 57.1 µM]
O=C(Nc1ccccc1)c1ccccc1OCc1ccccc1 -1.98%
